Screens from PubChem BioAssay.
L3MBTL1 block – qHTS Assay for the Inhibitors of L3MBTL1. AlphaScreen L3MBTL1–H3K9me1 peptide binding. hit rate 0.66% among 230,000. Potency, µM (top dose mostly 57.1 µM), hits mostly inhibitors. Lethal(3)malignant brain tumor-like protein 1 (Homo sapiens), Q9Y468. AID 485360, 2010; further: nearly all actives have a fitted effect of over 60% in size
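Read-out is AlphaScreen signal from streptavidin donor and nickel chelate acceptor beads (10 ug/mL final each) bridging L3MBTL1 (50 nM) and biotinylated K9-monomethylated H3(1-15) peptide (75 nM), after 30 min compound exposure at room temperature.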
G9a inh – qHTS Assay for Inhibitors of Histone Lysine Methyltransferase G9a | AID 504332, 2011 | Potency, µM (series often up to 102 µM), hits mostly inhibitors | G9a H3K9 monomethylation, AlphaScreen, 2 h | hit rate 8.8% among 350,000; further: nearly all actives have a fitted effect of over 75% in size
Target sequence (Q96KQ7 913-1193 limits assumed): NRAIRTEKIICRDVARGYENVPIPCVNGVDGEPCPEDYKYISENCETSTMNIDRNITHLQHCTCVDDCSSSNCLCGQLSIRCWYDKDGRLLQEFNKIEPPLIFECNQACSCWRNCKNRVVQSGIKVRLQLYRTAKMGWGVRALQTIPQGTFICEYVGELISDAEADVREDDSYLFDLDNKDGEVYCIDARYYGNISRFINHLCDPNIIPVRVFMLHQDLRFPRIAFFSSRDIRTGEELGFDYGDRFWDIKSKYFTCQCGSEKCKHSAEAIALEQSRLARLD
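Compounds were preincubated with 20 nM G9a for 15 min, after which biotinylated H3K9 peptide (500 nM) and SAM (20 uM) started a 2 h room-temperature reaction. Monomethylated product was quantified by antibody-based AlphaScreen chemiluminescence.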
Sfp PPTase inh – qHTS Assay for Inhibitors of Bacillus subtilis Sfp phosphopantetheinyl transferase (PPTase). hit rate 3.5% among 310,000. AID 1490, 2009. Biochemical Sfp PPTase activity, qHTS. Potency, µM, hits mostly inhibitors. 4'-phosphopantetheinyl transferase ffp (Bacillus subtilis), Q9F4F7;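 further: the enzyme is Sfp with the accession as filed and its product quenches rhodamine fluorescence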
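Buffer: 50 mM Hepes-Na pH 7.6, 10 mM MgCl2, 0.01% Nonidet P-40, 0.01% BSA. Enzyme 15 nM, pre-exposed to compound 15 min; substrates then added and fluorescence change tracked over 30 min.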
HP1b binding inh – HTS for Inhibitors of HP1-beta Chromodomain Interactions with Methylated Histone Tails; AlphaScreen HP1-beta / biotin-H3K9me3 peptide binding; hit rate 0.56% among 390,000; Potency, µM (titrated, usually from 114 µM), usual class: inhibitors; Chromobox protein homolog 1 (Homo sapiens), P83916; further: nearly all actives have a fitted effect of over 70% in size
Target sequence (P83916 whole entry, looked up): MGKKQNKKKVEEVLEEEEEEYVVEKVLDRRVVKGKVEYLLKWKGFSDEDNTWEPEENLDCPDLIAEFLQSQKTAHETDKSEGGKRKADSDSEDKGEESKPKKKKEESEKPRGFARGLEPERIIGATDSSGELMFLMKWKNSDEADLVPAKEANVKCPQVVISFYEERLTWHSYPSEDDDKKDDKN
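AlphaScreen: HP1-beta (50 nM) preformed 30 min with biotin-H3(1-18)K9me3 peptide (50 nM) in PBS pH 7.4, 0.01% Tween-20. Compound added for 30 min at RT, then streptavidin donor/nickel chelate acceptor beads (10 ug/mL) for 30 min.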
BAZ2B inh – qHTS Assay for Inhibitors of BAZ2B; AlphaScreen BAZ2B-H3K14Ac peptide displacement; Potency, µM (top dose mostly 114 µM), hits mostly inhibitors; Bromodomain adjacent to zinc finger domain protein 2B (Homo sapiens), Q9UIF8; hit rate 4.4% among 360,000; further: nearly all actives have a fitted effect of over 60% in size
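AlphaScreen displacement of biotin-H3(5-23)K14Ac peptide (50 nM final) from BAZ2B (50 nM final) in PBS pH 7.4, 0.01% Tween-20; complex preformed 30 min RT, then compounds (top 110 uM) 30 min RT, beads 20 min dark.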
JMJD2A Tudor inh – qHTS Assay for Inhibitors of JMJD2A-Tudor Domain; hit rate 4.4% among 390,000; AlphaScreen JMJD2A-Tudor / H3K4me3 peptide binding; Lysine-specific demethylase 4A (Homo sapiens), O75164; Potency, µM (series often up to 114 µM), usual class: inhibitors; further: nearly all actives have a fitted effect of over 50% in size
Numbers stand for hits; i = inactive; ? = inconclusive; nt = no result shown; [ ] = remark or other dose. An excerpt weighted towards active compounds, which were near 12% of everything screened. The call rests on the fitted dose curve; in most records, active means well fitted curve in the direction sought with a large enough effect; inconclusive means small, poorly fitted or top-dose-only effect, or another doubt; inactive means no such curve, though single readings can be large; an effect the other way counts as inactive or inconclusive.

SMILES	L3MBTL1 block	G9a inh	Sfp PPTase inh	HP1b binding inh	BAZ2B inh	JMJD2A Tudor inh
COc1ccc(S(=O)(=O)c2c(O)c3ccc(C(=O)Nc4ccc(F)cc4)cc3[nH]c2=O)cc1	nt	i	i	i	i	50.1µM
O=C(O)CC/C(=N\NC(=O)c1ccncc1)c1ccccc1	i	nt	i	i	i	25.1µM
COc1cccc(/C=C/C(=O)OCC(=O)Nc2ccc(S(=O)(=O)N3CCCC3)cc2)c1	i	i	79µM	i	i	i
COc1ccccc1NS(=O)(=O)c1cc(NC(=O)CCC2CCCC2)ccc1N1CCOCC1	?	1.41µM	i	i	?	i
CC1CCCN(CCCOc2ccc(Br)cc2Cl)C1 (stereo unspecified)	i	20µM	i	?	?	1.1µM
CCOc1ccc(NC(=O)N2CCN(S(=O)(=O)c3ccc4c(ccn4C)c3)CC2)cc1	nt	i	nt	i	i	i
C/C(=C\C(=O)c1ccc(F)cc1)Nc1ccc(N2CCOCC2)cc1	i	39.8µM	i	i	i	?
COc1cc(OC)c(C(=O)Nc2ccc(S(=O)(=O)N3CCCCC3)cc2)cc1OC	i	i[0.501 µM]	nt	i	i	i
COc1cc(-c2noc(-c3ccc(NCc4cccnc4)c([N+](=O)[O-])c3)n2)cc(OC)c1OC	nt	?	nt	i	?	i
COc1ccc(OC)c(CNc2nc3ccccc3n2CCN2CCCCC2)c1	nt	?	79µM	i	i	?
CCCC1=[N+](CC(C)=O)CCn2c(C)ccc21	nt	32µM	i	i	i	i
Clc1ccc(C2Nc3cccc4cccc(c34)N2)cc1Cl	i	nt	i	i	?	i
CCOc1c(CC2C(=O)Nc3ccc(Br)cc32)cccc1OC (stereo unspecified)	nt	i	nt	i	?	i
Oc1ccc(/C=N/n2cnn(Cc3ccccc3Cl)c2=S)c(O)c1	i	3.16µM	14.1µM	i	i	?
Cc1nc2c(C(=O)N(C)Cc3ccccc3)c[nH]n2c(=O)c1Cc1ccc(Cl)cc1	nt	i	nt	i	i	i
COc1ccccc1NC(=O)CCN1CCC(C(N)=O)CC1	nt	i	nt	i	i	i
COc1cccc(NC(=O)Cn2c(=O)n(CCCCC(=O)NCc3ccc4c(c3)OCO4)c(=O)c3ccccc32)c1	nt	i	nt	i	i	i
O=C(NCc1ccc(Cl)cc1)C1CCN(S(=O)(=O)c2cc([N+](=O)[O-])ccc2Cl)CC1	i	45µM	i	i	i	i
CCCCn1c2ccccc2c2nnc(SCC(=O)NC3=NN=C(c4ccccc4)CS3)nc21	i	28.2µM	i	nt	i	nt
CC1CN(CCOc2cccc(Oc3ccccc3)c2)CC(C)O1 (stereo unspecified)	i	10µM	i	?	50.1µM	20µM
CCOC(=O)C1CCCN(C(=O)/C(=C/c2ccco2)NC(=O)c2ccccc2)C1 (stereo unspecified)	nt	40µM	?	i	i	i
CCOC(=O)N1CCC(NC(=O)c2ccc3c(c2)N(Cc2ccccc2)C(=O)c2ccccc2S3(=O)=O)CC1	nt	?	nt	i	i	i
COc1ccc(C)cc1NC(=O)N1CCCn2nc(C)cc21	nt	i	nt	i	i	i
CN(CC(=O)Nc1ccc2c(c1)CCC2)CC(=O)Nc1ccccc1Br	nt	i	i	i	i	14µM
CC1CN(c2oc(COc3ccc(Cl)cc3Cl)nc2C#N)CC(C)O1 (stereo unspecified)	i	?	i	i	35µM	?
SMILES	L3MBTL1 block	G9a inh	Sfp PPTase inh	HP1b binding inh	BAZ2B inh	JMJD2A Tudor inh
COc1ccc(NC(=O)C2=CC(c3ccc4c(c3)OCO4)=NS(=O)(=O)N2C)cc1OC	nt	i	nt	i	i	i
COc1cc2c(cc1OC)CN(C(=O)c1ccc([N+](=O)[O-])o1)CC2	i	56µM	i	i	i	i
CCCCNS(=O)(=O)c1ccc2nc(SCC(=O)c3ccccc3OC)[nH]c2c1	nt	35µM	i	i	i	i
O=C(CCC1N=C2c3ccccc3N=C(SCc3cccc(F)c3)N2C1=O)NCc1cccs1 (stereo unspecified)	nt	i	nt	i	i	79µM
CC(=O)c1ccc(NC(=O)CSc2cn(CC(=O)N3CCCCCC3)c3ccccc23)cc1	nt	i	nt	i	?	i
O=C(CSc1nc2ccccc2n1S(=O)(=O)c1ccccc1)N1CCCC1	i	50µM	i	i	i	i
COc1cc(Cl)c(C)cc1NC(=O)c1cc(S(=O)(=O)N2CCCC2)ccc1F	nt	i	nt	i	i	i
CC12CCC=CC1C(c1ccc(C(F)(F)F)cc1)N(Cc1ccccc1)C2=O (stereo unspecified)	nt	nt	i	i	nt	i
CC(C)OCCCN1CC(=O)N2C(c3cccc([N+](=O)[O-])c3)c3[nH]c4ccccc4c3C[C@H]2C1=O (stereo partly specified)	nt	i	i	i	i	i
COc1cc(/C=C2\CC/C(=C\c3cc(OC)c(OC)c(OC)c3)C2=O)cc(OC)c1OC	i	i	i	i	i	?
COc1ccc(/C=C2\SC(=S)N(c3cccnc3)C2=O)cc1	nt	i[12.7 µM]	i	i	i	i
O=C1CSC(=S)N1Cc1cccnc1	nt	?	i	?	40µM	?
COc1ccc(NC(=O)CN2C(=O)COc3ccc(S(=O)(=O)N4CCCCC4)cc32)cc1Cl	nt	i	nt	i	i	i
C#CCOCCOCCOCCNc1nc(N2CCN(C(=O)C([C@@H](C)CC)n3cc(C(N)COC(=O)C(F)(F)F)nn3)CC2)nc(N2CCN(C(=O)C([C@@H](C)CC)n3cc(C(N)CC(C)C)nn3)CC2)n1 (stereo partly specified)	nt	nt	nt	i	nt	79.4µM
COc1cc(C2C(C(C)=O)=C(O)C(=O)N2CCc2c[nH]c3ccccc23)ccc1O (stereo unspecified)	i	50.1µM	i	i	?	100µM
CCOc1ccc2nc(SCC(=O)N(CC(C)C)c3c(N)n(Cc4ccccc4)c(=O)[nH]c3=O)[nH]c2c1	i	50.1µM	nt	i	i	i
O=C(CCN1C(=O)S/C(=C/c2ccc(F)cc2)C1=O)Nc1ccc(O)c(C(=O)O)c1	nt	44.7µM	i	i	i	i
CC(C(=O)N(C)C1CCS(=O)(=O)C1)N1C(=O)/C(=C/c2ccco2)SC1=S (stereo unspecified)	nt	45µM	i	?	56µM	50µM
Cc1ccc(C2=NC(c3ccccc3)=Nc3ccc(Cl)cc3N2)cc1	nt	i	nt	i	i	i
COc1ccc(C(=O)c2ccc([N+](=O)[O-])cc2Cl)cc1	i	nt	i	?	?	56µM
CCOc1ccccc1NC(=O)c1nc[nH]c1C(=O)Nc1ccccc1OCC	i	12.6µM	i	i	56.2µM	i
CNC1C(O)C(OC2C(NC(=O)C(O)CN)CC(N)C(OC3OC(CN)C(O)C(O)C3O)C2O)OCC1(C)O (stereo unspecified)	nt	i	i	nt	nt	nt
